Data taken from the supplement of paper PMC10849652.
Targets with a hit are over-represented here; the source holds about 7,900 in all. About 0.6% of all pairs of compound and target were hits.

What was measured:
Test in all cases: log2 fold change, soluble protein after heating vs DMSO (PISA); higher = thermal stabilisation; K562 cells, 10 uM, 30 min; active = over 0.2 and 3.5 SD of the protein, either way, in both replicates (recomputed)
IRAK-1-4 Inhibitor I = compound: C1COCCN1CCN2C3=CC=CC=C3N=C2NC(=O)C4=CC(=CC=C4)[N+](=O)[O-] [IRAK-1-4 Inhibitor I]
Procedure, shortened: (§1)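 Quantification of soluble protein used TMTpro 16plex LC-MS/MS, with channel sums equalised. Samples were the supernatant after 21,000xg for 90 min of pooled aliquots from K562 cells (2×10^6 cells/mL) treated with 10 μM compound for 30 min, heated for 3 min over 48°C-58°C, and extracted in PBS with 0.5% NP-40 at 4°C. Values, from duplicates, describe thermal stability against control samples on a log2 fold-change scale.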

ibrutinib = compound: C=CC(=O)N1CCC[C@@H](n2nc(-c3ccc(Oc4ccccc4)cc3)c3c(N)ncnc32)C1 [ibrutinib]
Procedure, shortened: as §1

[1] = compound: CC(=O)c1cnc2ccc(-c3cc(Cl)c(O)c(Cl)c3)nc2c1N[C@H]1CC[C@H](CN(C)C)CC1
Procedure, shortened: as §1

ralimetinib = compound: CC(C)(C)Cn1c(N)nc2ccc(-c3[nH]c(C(C)(C)C)nc3-c3ccc(F)cc3)nc21 [ralimetinib]
Procedure, shortened: as §1

[2] = compound: CC(C)(O)CC(=O)NCCn1ccc2ncnc(Nc3ccc(Oc4cccc(C(F)(F)F)c4)c(Cl)c3)c21
Procedure, shortened: as §1

[3] = compound: CC(C)C1=C2N=C(C=C(N2N=C1)NCC3=CC=CC=C3)NCCCCCCN
Procedure, shortened: as §1

[4] = compound: CC(C)C[C@@H](C=O)NC(=O)[C@H](CC(C)C)NC(=O)[C@H](CC(C)C)NC(=O)OCc1ccccc1
Procedure, shortened: as §1

pinometostat = compound: CC(C)N(C[C@H]1O[C@@H](n2cnc3c(N)ncnc32)[C@H](O)[C@@H]1O)[C@H]1C[C@@H](CCc2nc3cc(C(C)(C)C)ccc3[nH]2)C1 [pinometostat]
Procedure, shortened: as §1

[5] = compound: CC1=C(C(CC(=O)N1)C2=CC=C(C=C2)C(F)(F)F)C(=O)NC3=C(C=C4C(=C3)C=NN4)F
Procedure, shortened: as §1

[6] = compound: CC1=C(C2=C(C=C1)C(=O)C3=CC=CC=C3N2CCCN)C
Procedure, shortened: as §1

[7] = compound: CC1=C(C=C(C=C1)NC(=O)C2=CC(=CC=C2)C(C)(C)C#N)NC3=CC4=C(C=C3)N=CN(C4=O)C
Procedure, shortened: as §1

[8] = compound: CC1=C(C=C(C=C1)NC(=O)C2=CC(=CC=C2)N(C)C)NC(=O)C3=CC=C(C=C3)O
Procedure, shortened: as §1

[9] = compound: CC1=CC=C(C=C1)SC2=C3C=C(SC3=CN=C2)C(=O)N
Procedure, shortened: as §1

[10] = compound: CC1=NC(=CC=C1)C2=C(N=C(N2)C(C)(C)C)C3=CC4=NC=CN=C4C=C3
Procedure, shortened: as §1

Nexturastat A = compound: CCCCN(Cc1ccc(C(=O)NO)cc1)C(=O)Nc1ccccc1 [Nexturastat A]
Procedure, shortened: as §1

vemurafenib = compound: CCCS(=O)(=O)Nc1ccc(F)c(C(=O)c2c[nH]c3ncc(-c4ccc(Cl)cc4)cc23)c1F [vemurafenib]
Procedure, shortened: as §1

[11] = compound: CCCS(=O)(=O)Nc1ccc(F)c(C(=O)c2c[nH]c3ncc(Cl)cc23)c1F
Procedure, shortened: as §1

[12] = compound: CCCc1cc(C)[nH]c(=O)c1CNC(=O)c1cc(-c2ccnc(N3CCN(C)CC3)c2)cc2c1cnn2C(C)C
Procedure, shortened: as §1

givinostat = compound: CCN(CC)Cc1ccc2cc(COC(=O)Nc3ccc(C(=O)NO)cc3)ccc2c1 [givinostat]
Procedure, shortened: as §1

barasertib = compound: CCN(CCCOc1ccc2c(Nc3cc(CC(=O)Nc4cccc(F)c4)[nH]n3)ncnc2c1)CCOP(=O)(O)O [barasertib]
Procedure, shortened: as §1

Measured: log2 fold change

TMEM192 (UniProt Q8IY95)
active: [3] -0.481
inactive: IRAK-1-4 Inhibitor I 0.047 | ibrutinib -0.014 | [1] -0.012 | ralimetinib 0.025 | [2] 0.004 | [4] 0.029 | pinometostat 0.051 | [5] -0.004 | [6] -0.019 | [7] 0.013 | [8] -0.032 | [9] 0.026 | [10] -0.028 | Nexturastat A 0.004 | vemurafenib -0.006 | [11] -0.026 | [12] -0.014 | givinostat -0.038 | barasertib -0.005

TMEM63B (UniProt Q5T3F8)
inactive: IRAK-1-4 Inhibitor I -0.01 | ibrutinib -0.055 | [1] -0.002 | ralimetinib -0.034 | [2] 0.011 | [3] -0.157 | [4] -0.01 | pinometostat 0.041 | [5] 0.027 | [6] 0.054 | [7] 0.095 | [8] 0.014 | [9] 0.006 | [10] 0.004 | Nexturastat A 0.051 | vemurafenib 0.009 | [11] -0.011 | [12] -0.044 | givinostat 0.014 | barasertib -0.038

TPP1 (UniProt O14773)
UniProt O14773, sequence (O14773 whole entry, looked up): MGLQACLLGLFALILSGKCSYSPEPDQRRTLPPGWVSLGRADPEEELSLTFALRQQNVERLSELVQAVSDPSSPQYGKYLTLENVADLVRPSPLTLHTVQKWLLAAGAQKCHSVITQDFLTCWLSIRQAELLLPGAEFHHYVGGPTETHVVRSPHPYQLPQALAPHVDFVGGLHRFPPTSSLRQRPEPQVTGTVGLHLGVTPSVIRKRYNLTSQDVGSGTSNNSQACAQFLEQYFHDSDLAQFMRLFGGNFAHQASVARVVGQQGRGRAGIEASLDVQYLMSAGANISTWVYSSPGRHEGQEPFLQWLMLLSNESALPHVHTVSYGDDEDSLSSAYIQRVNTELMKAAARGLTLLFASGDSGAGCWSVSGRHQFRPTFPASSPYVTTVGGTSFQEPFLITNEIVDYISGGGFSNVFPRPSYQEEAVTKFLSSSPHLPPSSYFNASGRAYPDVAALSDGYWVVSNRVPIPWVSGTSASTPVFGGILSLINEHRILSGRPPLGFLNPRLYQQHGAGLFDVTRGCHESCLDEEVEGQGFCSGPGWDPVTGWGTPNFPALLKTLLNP
active: [3] -0.492
inactive: IRAK-1-4 Inhibitor I -0.007 | ibrutinib -0.01 | [1] -0.006 | ralimetinib -0.025 | [2] 0.059 | [4] 0.043 | pinometostat -0.052 | [5] 0.025 | [6] -0.009 | [7] 0.006 | [8] 0.037 | [9] 0.02 | [10] 0.03 | Nexturastat A -0.007 | vemurafenib -0.006 | [11] -0.021 | [12] 0 | givinostat -0.015 | barasertib -0.018

UHRF1BP1L (UniProt A0JNW5)
inactive: IRAK-1-4 Inhibitor I 0.018 | ibrutinib -0.051 | [1] -0.076 | ralimetinib -0.009 | [2] 0.193 | [4] -0.004 | pinometostat 0.03 | [5] -0.027 | [6] -0.019 | [7] -0.079 | [8] -0.031 | [9] -0.038 | [10] -0.032 | Nexturastat A -0.054 | vemurafenib -0.039 | [11] -0.033 | [12] 0.027 | givinostat -0.033 | barasertib 0
active: [3] 0.242

UTP4 (UniProt Q969X6)
UniProt Q969X6, sequence (Q969X6 whole entry, looked up): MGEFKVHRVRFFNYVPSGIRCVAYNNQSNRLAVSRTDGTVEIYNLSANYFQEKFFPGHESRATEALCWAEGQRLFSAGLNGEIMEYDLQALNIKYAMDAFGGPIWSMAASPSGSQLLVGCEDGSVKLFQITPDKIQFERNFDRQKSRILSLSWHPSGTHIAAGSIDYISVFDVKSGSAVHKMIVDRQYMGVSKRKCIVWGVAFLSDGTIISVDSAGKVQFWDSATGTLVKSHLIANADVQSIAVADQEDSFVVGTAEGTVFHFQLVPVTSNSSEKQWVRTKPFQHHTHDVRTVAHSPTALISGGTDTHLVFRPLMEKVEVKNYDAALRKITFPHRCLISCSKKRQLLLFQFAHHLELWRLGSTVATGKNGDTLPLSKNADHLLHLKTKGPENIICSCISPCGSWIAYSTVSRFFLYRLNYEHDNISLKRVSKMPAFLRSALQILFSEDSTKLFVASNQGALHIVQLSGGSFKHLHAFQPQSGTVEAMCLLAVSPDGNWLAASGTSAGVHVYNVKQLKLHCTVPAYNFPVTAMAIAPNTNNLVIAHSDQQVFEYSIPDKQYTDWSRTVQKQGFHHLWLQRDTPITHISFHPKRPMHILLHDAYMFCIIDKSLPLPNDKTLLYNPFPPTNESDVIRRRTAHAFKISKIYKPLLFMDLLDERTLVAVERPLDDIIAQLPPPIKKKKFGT
active: [3] 0.233 | [6] 0.343
inactive: IRAK-1-4 Inhibitor I 0.003 | ibrutinib 0.002 | [1] 0.02 | ralimetinib -0.07 | [2] 0.045 | [4] -0.014 | pinometostat -0.017 | [5] -0.019 | [7] -0.036 | [8] 0.029 | [9] 0.009 | [10] -0.007 | Nexturastat A -0.06 | vemurafenib -0.028 | [11] -0.021 | [12] -0.019 | givinostat -0.033 | barasertib -0.005

TNPO2 (UniProt O14787)
inactive: IRAK-1-4 Inhibitor I -0.088 | ibrutinib -0.023 | [1] -0.051 | ralimetinib 0.027 | [2] -0.138 | [4] -0.042 | pinometostat 0.012 | [5] 0.023 | [6] -0.171 | [7] 0.052 | [8] -0.01 | [9] 0.073 | [10] 0.015 | Nexturastat A 0.021 | vemurafenib 0.061 | [11] 0.11 | [12] 0.007 | givinostat 0.083 | barasertib 0.054
active: [3] -0.339

TOM1 isoform 2 (UniProt O60784)
UniProt O60784, sequence (O60784 whole entry, looked up): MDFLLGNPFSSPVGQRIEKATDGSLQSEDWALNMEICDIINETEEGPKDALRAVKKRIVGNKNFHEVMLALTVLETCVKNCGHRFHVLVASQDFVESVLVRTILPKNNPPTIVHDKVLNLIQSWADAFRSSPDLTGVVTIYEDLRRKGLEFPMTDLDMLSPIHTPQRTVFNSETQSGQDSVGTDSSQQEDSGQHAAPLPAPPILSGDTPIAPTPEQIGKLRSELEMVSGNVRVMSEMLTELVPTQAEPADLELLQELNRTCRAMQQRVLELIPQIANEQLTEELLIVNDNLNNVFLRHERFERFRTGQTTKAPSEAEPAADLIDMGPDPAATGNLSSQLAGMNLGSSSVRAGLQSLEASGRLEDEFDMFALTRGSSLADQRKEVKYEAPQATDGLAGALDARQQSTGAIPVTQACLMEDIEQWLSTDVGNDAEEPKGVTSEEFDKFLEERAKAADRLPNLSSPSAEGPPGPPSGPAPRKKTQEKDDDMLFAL
inactive: IRAK-1-4 Inhibitor I 0.101 | ibrutinib 0.013 | [1] 0.028 | ralimetinib 0.071 | [2] -0.017 | [3] -0.302 | [4] 0.033 | pinometostat 0.023 | [5] -0.006 | [6] 0.16 | [7] 0.17 | [8] 0.026 | [9] 0.02 | [10] 0.051 | Nexturastat A -0.028 | vemurafenib 0.17 | [11] 0.041 | [12] 0 | givinostat 0.013 | barasertib -0.01

VPS33B (UniProt Q9H267)
inactive: IRAK-1-4 Inhibitor I -0.049 | ibrutinib -0.041 | [1] -0.068 | ralimetinib 0.057 | [2] -0.107 | [3] -0.178 | [4] 0.098 | pinometostat 0.156 | [5] 0 | [6] 0.049 | [7] -0.05 | [8] -0.037 | [9] -0.015 | [10] -0.02 | Nexturastat A 0.032 | vemurafenib 0.087 | [11] 0.069 | [12] 0.111 | givinostat 0.029 | barasertib 0.088

WDR7 (UniProt Q9Y4E6)
UniProt Q9Y4E6, sequence (Q9Y4E6 whole entry, looked up): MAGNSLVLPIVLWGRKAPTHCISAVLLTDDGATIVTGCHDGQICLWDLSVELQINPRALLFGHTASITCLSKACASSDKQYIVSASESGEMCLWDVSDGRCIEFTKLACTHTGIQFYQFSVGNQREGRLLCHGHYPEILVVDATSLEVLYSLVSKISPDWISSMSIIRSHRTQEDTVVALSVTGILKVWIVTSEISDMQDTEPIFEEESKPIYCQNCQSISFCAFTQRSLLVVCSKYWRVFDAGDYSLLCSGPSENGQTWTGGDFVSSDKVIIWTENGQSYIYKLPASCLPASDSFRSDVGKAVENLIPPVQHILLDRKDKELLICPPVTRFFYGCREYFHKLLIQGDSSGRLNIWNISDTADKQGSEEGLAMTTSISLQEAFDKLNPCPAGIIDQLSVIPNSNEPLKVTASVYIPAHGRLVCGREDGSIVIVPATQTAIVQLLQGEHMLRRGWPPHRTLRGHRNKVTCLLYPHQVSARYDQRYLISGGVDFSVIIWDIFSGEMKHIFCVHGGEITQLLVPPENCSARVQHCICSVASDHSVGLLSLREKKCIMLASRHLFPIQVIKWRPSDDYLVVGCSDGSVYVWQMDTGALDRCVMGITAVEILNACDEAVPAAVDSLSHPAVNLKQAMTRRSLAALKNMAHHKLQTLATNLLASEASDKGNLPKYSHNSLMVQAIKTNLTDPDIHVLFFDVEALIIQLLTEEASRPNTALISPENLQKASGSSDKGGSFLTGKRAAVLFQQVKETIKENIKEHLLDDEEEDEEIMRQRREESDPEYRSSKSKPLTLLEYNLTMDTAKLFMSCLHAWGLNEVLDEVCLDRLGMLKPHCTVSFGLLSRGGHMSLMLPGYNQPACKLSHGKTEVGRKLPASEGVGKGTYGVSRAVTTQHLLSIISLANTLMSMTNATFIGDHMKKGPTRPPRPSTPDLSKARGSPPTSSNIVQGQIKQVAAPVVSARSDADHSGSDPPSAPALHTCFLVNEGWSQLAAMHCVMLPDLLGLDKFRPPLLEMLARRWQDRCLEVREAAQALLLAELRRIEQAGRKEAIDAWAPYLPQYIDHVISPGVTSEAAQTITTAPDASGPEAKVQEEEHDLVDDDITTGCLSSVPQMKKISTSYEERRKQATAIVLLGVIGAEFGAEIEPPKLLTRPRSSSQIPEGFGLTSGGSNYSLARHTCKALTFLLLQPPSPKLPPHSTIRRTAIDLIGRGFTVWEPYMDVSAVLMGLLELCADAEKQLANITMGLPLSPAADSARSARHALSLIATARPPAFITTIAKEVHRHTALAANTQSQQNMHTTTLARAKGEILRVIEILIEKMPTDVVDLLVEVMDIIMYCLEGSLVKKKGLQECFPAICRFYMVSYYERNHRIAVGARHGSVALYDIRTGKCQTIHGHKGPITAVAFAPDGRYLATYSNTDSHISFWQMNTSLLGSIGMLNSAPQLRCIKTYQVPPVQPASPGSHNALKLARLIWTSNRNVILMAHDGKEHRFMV
active: [3] -0.429
inactive: IRAK-1-4 Inhibitor I -0.112 | ibrutinib -0.027 | [1] -0.078 | ralimetinib 0.067 | [2] -0.141 | [4] 0.1 | pinometostat 0.062 | [5] 0.029 | [6] 0.122 | [7] -0.029 | [8] -0.008 | [9] -0.016 | [10] -0.025 | Nexturastat A -0.216 | vemurafenib 0.091 | [11] 0.083 | [12] 0.202 | givinostat 0.067 | barasertib 0.03

TMEM223 (UniProt A0PJW6)
UniProt A0PJW6, sequence (A0PJW6 whole entry, looked up): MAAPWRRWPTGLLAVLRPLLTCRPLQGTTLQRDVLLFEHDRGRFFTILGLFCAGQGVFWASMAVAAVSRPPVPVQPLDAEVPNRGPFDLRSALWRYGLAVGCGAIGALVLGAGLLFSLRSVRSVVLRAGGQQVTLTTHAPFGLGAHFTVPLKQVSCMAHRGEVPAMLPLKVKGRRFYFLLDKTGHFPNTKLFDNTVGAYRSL
inactive: IRAK-1-4 Inhibitor I 0.039 | ibrutinib 0.006 | [1] -0.101 | ralimetinib -0.009 | [2] 0.114 | [3] -0.063 | [4] 0 | pinometostat -0.019 | [5] -0.087 | [6] 0.042 | [7] 0.034 | [8] -0.001 | [9] -0.026 | [10] 0.058 | Nexturastat A -0.13 | vemurafenib 0.084 | [11] 0.055 | [12] -0.128 | givinostat 0.002 | barasertib 0.041

TMEM161A (UniProt Q9NX61)
active: [3] -0.395
inactive: IRAK-1-4 Inhibitor I 0.03 | ibrutinib -0.015 | [1] 0.045 | ralimetinib -0.059 | [2] -0.17 | [4] -0.045 | pinometostat 0.121 | [5] -0.076 | [6] 0.071 | [7] -0.045 | [8] 0.12 | [9] 0.014 | [10] -0.012 | Nexturastat A -0.059 | vemurafenib 0.045 | [11] 0.225 | [12] -0.048 | givinostat 0.024 | barasertib -0.017

TMEM208 (UniProt Q9BTX3)
UniProt Q9BTX3, sequence (Q9BTX3 whole entry, looked up): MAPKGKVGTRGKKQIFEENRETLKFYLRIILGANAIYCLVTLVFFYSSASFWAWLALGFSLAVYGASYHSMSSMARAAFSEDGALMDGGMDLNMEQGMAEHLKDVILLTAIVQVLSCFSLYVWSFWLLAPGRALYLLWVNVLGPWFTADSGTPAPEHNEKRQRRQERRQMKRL
active: [3] -0.412
inactive: IRAK-1-4 Inhibitor I 0.04 | ibrutinib -0.09 | [1] 0.078 | ralimetinib -0.145 | [2] -0.088 | [4] 0.046 | pinometostat 0.081 | [5] -0.016 | [6] 0.081 | [7] -0.093 | [8] 0.005 | [9] 0.037 | [10] -0.022 | Nexturastat A -0.112 | vemurafenib -0.06 | [11] 0.035 | [12] -0.219 | givinostat 0.097 | barasertib -0.012

TOP2A isoform 4 (UniProt P11388)
inactive: IRAK-1-4 Inhibitor I -0.145 | ibrutinib 0.116 | [1] 0.154 | ralimetinib 0.324 | [2] 0 | [3] -0.125 | [4] 0.261 | pinometostat 0.533 | [5] 0.041 | [7] 0.081 | [8] -0.006 | [9] -0.083 | [10] -0.094 | Nexturastat A 0.234 | vemurafenib -0.213 | [11] 0.042 | [12] 0.182 | givinostat 0.207 | barasertib -0.054
active: [6] -0.968

TMEM87B (UniProt Q96K49)
active: [3] -0.39
inactive: IRAK-1-4 Inhibitor I 0.139 | ibrutinib -0.084 | [1] -0.046 | ralimetinib -0.086 | [2] -0.204 | [4] -0.007 | pinometostat 0.065 | [5] 0.057 | [6] 0.029 | [7] -0.018 | [8] -0.013 | [9] 0.112 | [10] -0.008 | Nexturastat A -0.059 | vemurafenib -0.048 | [11] -0.028 | [12] 0.008 | givinostat -0.063 | barasertib 0.048

TSFM (UniProt P43897)
UniProt P43897, sequence (P43897 whole entry, looked up): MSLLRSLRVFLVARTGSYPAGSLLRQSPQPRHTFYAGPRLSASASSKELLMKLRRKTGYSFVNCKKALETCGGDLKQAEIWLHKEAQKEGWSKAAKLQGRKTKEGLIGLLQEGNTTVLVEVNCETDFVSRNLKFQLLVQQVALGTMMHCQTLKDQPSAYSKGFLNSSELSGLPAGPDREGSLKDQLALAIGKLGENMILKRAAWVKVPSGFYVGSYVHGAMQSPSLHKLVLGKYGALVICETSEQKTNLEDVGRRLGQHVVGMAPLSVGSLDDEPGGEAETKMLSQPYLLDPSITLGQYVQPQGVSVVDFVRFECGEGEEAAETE
inactive: IRAK-1-4 Inhibitor I -0.065 | ibrutinib -0.134 | [1] -0.067 | ralimetinib 0.011 | [2] -0.254 | [3] 0.069 | [4] -0.058 | pinometostat -0.08 | [5] -0.066 | [6] 0.258 | [7] 0.253 | [8] -0.167 | [9] 0.021 | [10] 0.11 | Nexturastat A -0.057 | vemurafenib 0.08 | [11] 0.034 | [12] 0.181 | givinostat 0.041 | barasertib 0.075

UBAP2L isoform 1 (UniProt Q14157)
UniProt Q14157, sequence (Q14157 whole entry, looked up): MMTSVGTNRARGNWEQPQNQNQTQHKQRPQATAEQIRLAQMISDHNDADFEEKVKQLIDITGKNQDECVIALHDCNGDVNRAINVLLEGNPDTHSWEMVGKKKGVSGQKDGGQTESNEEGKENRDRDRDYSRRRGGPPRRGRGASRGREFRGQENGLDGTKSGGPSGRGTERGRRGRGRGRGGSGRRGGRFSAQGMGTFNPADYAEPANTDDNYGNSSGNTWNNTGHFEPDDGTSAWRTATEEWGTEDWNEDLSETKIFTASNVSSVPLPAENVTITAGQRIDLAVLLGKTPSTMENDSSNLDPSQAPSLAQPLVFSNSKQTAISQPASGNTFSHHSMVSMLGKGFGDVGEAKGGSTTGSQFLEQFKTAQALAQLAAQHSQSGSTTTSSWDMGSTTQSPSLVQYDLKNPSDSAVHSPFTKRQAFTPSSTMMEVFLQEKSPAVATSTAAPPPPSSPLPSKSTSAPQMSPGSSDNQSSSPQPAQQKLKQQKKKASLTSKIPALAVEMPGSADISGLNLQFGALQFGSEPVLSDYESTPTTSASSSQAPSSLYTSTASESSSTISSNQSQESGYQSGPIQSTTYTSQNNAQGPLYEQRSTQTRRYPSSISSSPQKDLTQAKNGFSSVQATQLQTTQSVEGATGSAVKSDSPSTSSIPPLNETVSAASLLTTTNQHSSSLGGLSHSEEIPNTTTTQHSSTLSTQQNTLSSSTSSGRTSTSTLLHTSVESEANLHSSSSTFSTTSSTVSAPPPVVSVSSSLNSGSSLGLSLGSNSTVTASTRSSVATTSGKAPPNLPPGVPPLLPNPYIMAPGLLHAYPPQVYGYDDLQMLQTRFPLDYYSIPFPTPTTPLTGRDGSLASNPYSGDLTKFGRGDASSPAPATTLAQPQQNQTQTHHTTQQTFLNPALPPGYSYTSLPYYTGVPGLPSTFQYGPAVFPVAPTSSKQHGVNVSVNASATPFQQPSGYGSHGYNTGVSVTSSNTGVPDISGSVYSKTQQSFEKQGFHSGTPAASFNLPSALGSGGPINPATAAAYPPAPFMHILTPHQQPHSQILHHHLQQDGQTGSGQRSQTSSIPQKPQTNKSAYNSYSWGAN
active: [11] 0.246 | givinostat -0.261
inactive: IRAK-1-4 Inhibitor I 0.076 | ibrutinib -0.006 | [1] 0.007 | ralimetinib -0.025 | [2] 0.016 | [3] 0.103 | [4] 0.029 | pinometostat -0.031 | [5] 0.073 | [6] 0.055 | [7] -0.057 | [8] 0.035 | [9] -0.016 | [10] 0.025 | Nexturastat A 0.012 | vemurafenib -0.083 | [12] -0.045 | barasertib -0.011
